About 83,000 compounds went through this panel and 20% of them were active in at least one assay; those are over-represented in the sample as a whole.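 Compound tested at a single concentration for 48 hours in 96-well plates; a percent growth value below 10 was scored as active.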 Active and inactive are the calls of the source.

The assay concerns HL-60(TB) leukemia. In words: NCI-60 one-dose screen, 48 h (100 = growth as untreated, 0 = no growth, -100 = all killed). Conditions: 10 µM unless noted.
For the compound `Clc1ccc2[nH]cc(-c3nn4cc(-c5cccnc5)nc4s3)c2c1`, the growth is 86.2% (inactive).

`O=C1Nc2cc(Cl)ccc2/C1=C\c1ccc(OCc2ccc([N+](=O)[O-])cc2)cc1`: the growth was 96.9% (inactive).

Turning to `CCn1c(SCC(=O)Nc2cccc(C(=O)/C=C/c3ccccc3Cl)c2)nc2ccccc2c1=O`, the growth was 107% (inactive).

On to `CCN1C(=O)N(CC)C2SC(N/N=C/c3cccs3)=NC21` (stereo not given), for which the growth is 1.27% (active).

Consider `N/C(=N\OC(=O)CSc1nc2ccccc2s1)c1ccc(Cl)cc1`, for which the growth is 108% (inactive).

For the origin of these results see PubChem BioAssay (NCI).
